HP1b chromo inh = HTS for Inhibitors of HP1-beta Chromodomain Interactions with Methylated Histone Tails. Potency, µM (titrated, usually from 114 µM), most hits filed as inhibitors. AlphaScreen HP1-beta / biotin-H3K9me3 peptide binding. 0.56% of 390,000 active; note: nearly all actives have a fitted effect of over 70% in size
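HP1-beta protein (50 nM final) preincubated 30 min at room temperature with biotinylated H3(1-18)K9me3 peptide (50 nM) in PBS pH 7.4, 0.01% Tween-20, then compound added for 30 min. AlphaScreen streptavidin donor/nickel chelate acceptor beads (10 ug/mL final), 30 min dark, luminescence read.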
G9a inh = qHTS Assay for Inhibitors of Histone Lysine Methyltransferase G9a. Histone-lysine N-methyltransferase EHMT2 (Homo sapiens), Q96KQ7. G9a H3K9 monomethylation, AlphaScreen, 2 h. Potency, µM (doses to about 102 µM), usual class: inhibitors. 8.8% of 350,000 active. AID 504332, 2011; note: nearly all actives have a fitted effect of over 75% in size
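Quantitative HTS format: methyltransferase activity on a biotin-tagged H3K9 peptide is measured by AlphaScreen, using a rabbit anti-monomethyl-H3K9 antibody with streptavidin donor and anti-IgG acceptor beads. Final levels are 20 nM enzyme, 500 nM peptide, 20 uM SAM; 2 h RT.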
12-LOX inh = Primary qHTS assay for inhibitors of human arachidonate 12S-lipoxygenase (ALOX12): Round 2; Polyunsaturated fatty acid lipoxygenase ALOX12 (Homo sapiens), P18054; purified 12hLO, xylenol orange hydroperoxide absorbance; Potency, µM (series often up to 108 µM), usual class: inhibitors; 1.1% of 580,000 active
Target sequence (P18054 whole entry, looked up): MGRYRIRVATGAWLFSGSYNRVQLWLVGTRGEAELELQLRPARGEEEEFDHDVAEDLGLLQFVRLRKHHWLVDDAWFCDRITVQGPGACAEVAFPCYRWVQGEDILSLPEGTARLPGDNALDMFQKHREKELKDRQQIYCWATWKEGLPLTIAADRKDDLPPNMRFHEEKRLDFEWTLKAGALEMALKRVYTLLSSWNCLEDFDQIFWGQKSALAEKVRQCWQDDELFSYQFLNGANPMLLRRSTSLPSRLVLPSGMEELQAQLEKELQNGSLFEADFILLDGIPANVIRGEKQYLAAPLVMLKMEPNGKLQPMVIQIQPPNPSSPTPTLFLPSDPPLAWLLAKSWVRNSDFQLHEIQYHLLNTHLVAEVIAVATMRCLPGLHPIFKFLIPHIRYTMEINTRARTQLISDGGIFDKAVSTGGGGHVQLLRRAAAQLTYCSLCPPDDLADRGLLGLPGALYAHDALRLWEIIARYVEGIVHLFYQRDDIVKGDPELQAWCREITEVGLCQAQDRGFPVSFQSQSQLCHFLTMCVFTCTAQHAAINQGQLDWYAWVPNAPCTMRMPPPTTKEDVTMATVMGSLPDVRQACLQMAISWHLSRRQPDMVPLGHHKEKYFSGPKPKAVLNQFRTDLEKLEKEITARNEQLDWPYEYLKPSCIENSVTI
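Hydroperoxide product was detected by ferrous iron/xylenol orange as the 573 to 405 nm absorbance ratio. Arachidonic acid at 40 uM (final) was turned over for 30 min at room temperature by 150 nM human 12hLO, pH 7.0 Hepes buffer, after 15 min compound preincubation.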
JMJD2A Tudor = qHTS Assay for Inhibitors of JMJD2A-Tudor Domain. AlphaScreen JMJD2A-Tudor / H3K4me3 peptide binding. Potency, µM (doses to about 114 µM), actives largely listed as inhibitors. 4.4% of 390,000 active; note: nearly all actives have a fitted effect of over 50% in size
BAZ2B inh = qHTS Assay for Inhibitors of BAZ2B. 4.4% of 360,000 active. Bromodomain adjacent to zinc finger domain protein 2B (Homo sapiens), Q9UIF8. AlphaScreen BAZ2B-H3K14Ac peptide displacement. Potency, µM (series often up to 114 µM), usual class: inhibitors; note: nearly all actives have a fitted effect of over 60% in size
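Compounds, titrated to a top concentration of 110 uM, were incubated 30 min at room temperature with preformed BAZ2B/acetyl-K14 H3 peptide complex (50 nM each). Proximity signal was measured by AlphaScreen after 20 min with beads.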
PLK1 PBD inh = qHTS for Inhibitors of PLK1-PDB (polo-like kinase 1 - polo-box domain): Primary Screen | Plk1 PBD binding of FITC phosphopeptide, fluorescence polarization | Serine/threonine-protein kinase PLK1 (Homo sapiens), P53350 | Potency, µM, actives largely listed as inhibitors | AID 720504, 2013 | 2.8% of 360,000 active; note: series mostly up to about 57 µM; nearly all actives have a fitted effect of over 65% in size
Hits are given with their value; - = inactive; ? = inconclusive; . = no result shown; ! = a repeat was not active; [ ] = dose if it differs, or a comment. The list is not random: actives were taken first. Their share in the collection is about 9%. Calls come from the whole dose curve; as a rule, active = well fitted curve in the direction sought with a large enough effect; inconclusive = small, poorly fitted or top-dose-only effect, or another doubt; inactive = no such curve, though single readings can be large; an effect the other way counts as inactive or inconclusive.

SMILES | HP1b chromo inh | G9a inh | 12-LOX inh | JMJD2A Tudor | BAZ2B inh | PLK1 PBD inh
Cc1ccsc1CN(C)c1ncnc2ccc(-c3ccc4c(c3)OCO4)cc12 | . | . | . | - | . | .
Cc1[nH]c2ccc(-c3n[nH]c(=S)n3-c3ccccc3)cc2c1C | ? | 1.6µM | ? | 56µM | - | -
COc1ccc(-c2cc3ccc(OCc4nn[nH]n4)cc3oc2=O)cc1OC | - | 45µM | ? | - | - | -
COc1ccccc1CNc1nc(-c2cc(C)n(C)c2C)cs1 | - | 10µM | ? | 39.8µM | 39.8µM | ?
CCOC(=O)c1c(-c2ccc(OC)cc2)csc1NC(=O)CCN1C(=O)c2ccccc2C1=O | - | ? | ? | - | - | 11µM
O=C(Nc1nnc(-c2cccs2)o1)c1cccc(C(F)(F)F)c1 | - | - | - | ? | - | 30µM
Cn1cccc1CN1CCC[C@]2(N[C@H](c3ccccc3)[C@@H]3C(=O)N(Cc4ccccc4)C(=O)[C@@H]32)C1=O | . | . | 10µM | . | . | -
COC(=O)c1ccc(NCCc2csc(-c3ccc(C)cc3)n2)c([N+](=O)[O-])c1 | - | - | - | - | - | -
O=C(O)c1ccccn1 | - | 0.562µM! | - | 3.98µM | 2.82µM | -
CC1Cc2ccccc2N1c1ncnc2c1nnn2Cc1ccccc1Cl (centres undefined) | - | - | - | -[11.4 µM] | - | 27µM
COCCn1c(-c2ccc(Cl)cc2)cnc1SCC(=O)NCc1cccs1 | ? | 45µM | - | ? | ? | -
O=C(O)C1CC=CCC1C(=O)Nc1cccc(F)c1 (centres undefined) | - | ? | - | - | - | -
CC1=NN(c2ccc(C)cc2)C(=O)/C1=C\c1ccc(Br)s1 | ? | ? | - | - | - | -
CN(Cc1c(C(=O)N/N=C/c2ccccc2)nnn1-c1nonc1N)C1CCCCC1 | - | - | - | ? | - | 30µM
CCOc1cc(-c2sc(Nc3ccccc3)n[n+]2-c2ccc(F)cc2)ccc1OC | - | . | - | ? | - | 24µM
Cc1ccc(NC(=O)[C@H](NC(=O)[C@@H]2Cc3ccccc3CN2)c2ccccc2)cc1 | - | . | - | - | ? | -
CC(=O)c1ccc(N2CCN(C(=O)c3cc4c(s3)CCCC4)CC2)cc1 | - | ? | - | - | - | -
O=C(O)c1ccc(N/N=C/c2ccc(F)c(F)c2)cc1 | - | 4.5µM | ? | - | - | ?
N#Cc1c(N)n[nH]c1Cc1cccc2ccccc12 | - | . | - | - | . | .
COc1ccc(OC)c(C(=O)NC(CC(N)=O)c2ccc(N3CCCCCC3)c([N+](=O)[O-])c2)c1 (centres undefined) | - | ? | - | ? | 50µM | -
O=C(COC(=O)c1ccco1)NCc1ccc2c(c1)OCO2 | - | - | - | - | - | -
COCCN(C(=O)COC(=O)COc1ccc(Cl)c(C)c1)c1c(N)n(Cc2ccccc2)c(=O)[nH]c1=O | - | 39.8µM | - | - | - | -
CCC1=NN2C(=N)/C(=C\c3cccn3-c3ccc(OC)cc3)C(=O)N=C2S1 | - | ? | ? | 79µM | 32µM | ?
CCN(CC)c1ccc(CNc2nnnn2C)cc1 | - | 31.6µM | - | - | ? | -
O=[N+]([O-])c1ccc(C=Nc2cccc3ccccc23)s1 | 13µM | 10µM | . | 40µM | 16µM | -
SMILES | HP1b chromo inh | G9a inh | 12-LOX inh | JMJD2A Tudor | BAZ2B inh | PLK1 PBD inh
O=S(=O)(Nc1cccc(S(=O)(=O)N2CCOCC2)c1)c1ccc2c(c1)OCCO2 | - | - | - | - | . | -
Cc1csc(NC(=O)CSc2nnc(Cc3cccn3C)n2CCc2ccccc2)n1 | ? | 45µM | - | 35µM | ? | ?
Cc1ccc(NS(=O)(=O)c2cc(C(=O)Nc3cccnc3)ccc2C)cc1 | - | 79µM | ? | ? | - | -
COC(=O)CCN1CCN(S(=O)(=O)c2ccc3c(c2)OCCO3)CC1 | - | -[2.33 µM] | ? | - | - | -
COc1ccc(CSc2nnc3[nH]c(=O)cc(N)n23)cc1 | - | 35µM | - | -[11.4 µM] | - | ?
COc1cc(CN2CCCC(CO)(Cc3cccc(Cl)c3)C2)cc2c1OCO2 (centres undefined) | - | - | - | -[11.4 µM] | - | 21.2µM
Cc1nc(-c2ccc(-c3ccon3)s2)no1 | - | . | ? | - | - | -
O=C1[C@H]2CN(Cc3cccc(Cl)c3F)C[C@H]2C(=O)N1CCc1ccccc1 | . | . | - | . | . | .
CC(SC(=S)N1CCOCC1)C(=O)O (centres undefined) | - | -[12.7 µM] | - | - | 25.1µM | -
CCN(CC(=O)Nc1cc(Cl)ccc1C)C(=O)C1CC1 | - | - | - | - | - | -
CCNS(=O)(=O)c1ccc(NC(=O)Cc2ccc(F)cc2)cc1 | - | -[12.7 µM] | - | - | - | -
COc1cc(NC(=S)N[C@H]2CO[C@H]3[C@@H]2OC[C@H]3OC(=O)Nc2ccccc2)cc(OC)c1 | . | . | - | . | . | .
COC(=O)c1ccc(-c2ccc(C(c3c(C)[nH][nH]c3=O)c3c(C)[nH][nH]c3=O)o2)cc1 | - | 1.41µM | 35.5µM | 31.6µM | 8.91µM | 11.9µM
S=C(Nc1ccccc1)Nc1ccccn1 | . | . | ? | . | . | -
CCc1ccc(OCCOCC(O)CNC(C)CC)cc1 (centres undefined) | - | ? | - | - | - | -
O=c1[nH]c(C2CCN(S(=O)(=O)c3ccccc3)CC2)nc2c1nnn2Cc1ccccc1 | - | ? | - | 50µM | - | 24µM
COc1ccc(NC(=O)COC(=O)c2ccc3ccccc3n2)cc1OC | - | . | ? | - | . | -
CCNC(=S)Nc1cc(C)ccn1 | - | 1µM | - | - | - | -
CCCCCCOC(=O)c1ccc(NS(=O)(=O)c2cccc3cccnc23)cc1 | . | . | - | . | . | .
CCOC(=O)C1Nc2ccc(Br)cc2C2C=CCC12 (centres undefined) | ? | 3.55µM | ? | 39.8µM | 44.7µM | ?
Cc1ccc(-c2nc3cccc(C)n3c2Nc2ccc3c(c2)OCO3)o1 | ? | 18µM | ? | 40µM | 28µM | .
c1coc(CNc2ncnc3c2oc2ccccc23)c1 | - | 56µM | - | - | ? | -
CCOc1cccc(CN2CCCC(c3[nH]ncc3-c3cccc(C(F)(F)F)c3)C2)c1O (centres undefined) | . | . | - | . | . | .
Clc1cccc(Cc2c(-c3cccc(Br)c3)nc3ccc(Cl)cn23)c1 | . | . | ? | . | . | -
CCCn1nnnc1SCC(=O)NCc1cccs1 | - | - | ? | - | - | -
Cc1cc(N2CCOCC2)nc2cc(O)ccc12 | - | - | - | - | - | -
